Data taken from PubChem BioAssay AID1416 (The Scripps Research Institute Molecular Screening Center, 2008).
About 370 (0.17%) of roughly 220,000 compounds were called active.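 How the source made its calls: active means inhibition above the mean inhibition of all tested compounds plus 3 SD, set separately per screening campaign (cut at about 2.9% in these data); inactive means the rest.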 For the sample, actives were picked, then their nearest neighbours and some compounds at random.

The compounds below were run against Eukaryotic translation initiation factor 2-alpha kinase 3 (Homo sapiens) (UniProt Q9NZJ5) (assay: SEAP translation reporter rise after PERK-DD activation – CHO PERK-DD cells, SEAP luminescence, HTS, PERK inhibitor project, primary screen (AID 1416;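 further: PERK kinase domain activated by AP20187 dimerizer at 100 nM; 0% = DMSO with dimerizer and 100% = rapamycin at 8.4 µM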)). Details: CHO PERK-DD fusion, at 5.6 µM, stronger effect = higher value.
Eukaryotic translation initiation factor 2-alpha kinase 3 (Homo sapiens), sequence (Q9NZJ5 whole entry, looked up, the tested form may be a part): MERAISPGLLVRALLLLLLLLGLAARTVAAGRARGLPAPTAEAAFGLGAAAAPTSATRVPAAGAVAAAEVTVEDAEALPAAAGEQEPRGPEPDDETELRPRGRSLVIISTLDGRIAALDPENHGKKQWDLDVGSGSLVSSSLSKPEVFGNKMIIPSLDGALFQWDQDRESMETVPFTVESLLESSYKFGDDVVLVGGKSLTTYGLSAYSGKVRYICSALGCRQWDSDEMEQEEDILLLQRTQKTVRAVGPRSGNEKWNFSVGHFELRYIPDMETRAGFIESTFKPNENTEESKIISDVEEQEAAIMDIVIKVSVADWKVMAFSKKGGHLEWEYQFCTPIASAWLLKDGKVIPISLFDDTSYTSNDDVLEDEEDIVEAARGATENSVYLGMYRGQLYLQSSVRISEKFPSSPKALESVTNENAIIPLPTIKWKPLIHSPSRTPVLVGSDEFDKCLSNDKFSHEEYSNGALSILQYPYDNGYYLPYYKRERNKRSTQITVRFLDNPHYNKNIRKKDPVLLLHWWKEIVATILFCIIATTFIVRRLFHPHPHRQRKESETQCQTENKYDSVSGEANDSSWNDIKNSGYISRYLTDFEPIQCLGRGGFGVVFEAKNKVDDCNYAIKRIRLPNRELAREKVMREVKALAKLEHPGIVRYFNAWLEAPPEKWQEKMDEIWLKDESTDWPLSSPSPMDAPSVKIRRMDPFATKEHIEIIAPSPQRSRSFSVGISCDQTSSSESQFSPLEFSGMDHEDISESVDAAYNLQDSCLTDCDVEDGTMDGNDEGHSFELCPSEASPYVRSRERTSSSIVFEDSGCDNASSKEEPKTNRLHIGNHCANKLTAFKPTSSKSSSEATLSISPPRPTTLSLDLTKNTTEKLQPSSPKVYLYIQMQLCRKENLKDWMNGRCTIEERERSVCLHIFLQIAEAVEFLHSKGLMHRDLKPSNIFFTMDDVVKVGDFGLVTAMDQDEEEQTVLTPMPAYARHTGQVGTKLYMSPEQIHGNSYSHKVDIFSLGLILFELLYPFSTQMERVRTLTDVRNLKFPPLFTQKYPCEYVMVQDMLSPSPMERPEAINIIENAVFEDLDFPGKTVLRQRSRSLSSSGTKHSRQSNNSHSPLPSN

inhibition, active:
O=C1C=CC(=O)N1c1ccc(N2CCCCC2)cc1 3.21%
O=C(O)COc1nsnc1N1CCOCC1 2.98%

inhibition, inactive:
Cc1ccc(C2Nc3ccccc3C(=O)N2CCN2CCNC2=O)cc1 (stereo not drawn) 0.32%
CSc1sc(C(=O)NC(=O)NCc2cccnc2)c(C)c1-c1ccon1 -0.78%
Cc1cc(NC(=O)CCC(=O)N(CC(=O)NCC2CCCO2)c2ccccc2C)no1 (stereo not drawn) 0.7%
CCCn1nnnc1NC(=O)COc1ccc(Cl)cc1C -0.15%
S=c1[nH]nc(COc2ccccc2)n1-c1ccccc1 0.99%
CN(C)/C=C(/C(=O)c1ccc(Cl)c(Cl)c1)c1nnnn1-c1ccccc1 1.85%
CCCCc1nnc(NC(=O)CSc2nc(N)cc(=O)[nH]2)s1 0.08%
O=C(CC1Nc2ccccc2NC1=O)Nc1ccccc1NC(=O)CC1Nc2ccccc2NC1=O (stereo not drawn) 0.97%
COc1ccc(NC(=S)Nc2ccc(S(N)(=O)=O)cc2)c(C)c1 1.02%
CC(C)N(C(=O)CSc1nc(COc2ccccc2)nc2ccccc12)C(C)C 0.48%
CCOc1c(Br)cc(/C=C2\C(=O)N(CCC#N)N=C2C)cc1OC 1.06%
O=C(Nc1ccccc1)O/N=C1/CCCc2occc21 0.48%
COC(=O)CSc1nc2c(c(C3CC=CCC3)c1C#N)CCC2 (stereo not drawn) 0.22%
O=c1c2sccc2nc(SCc2cc(=O)n3ccccc3n2)n1-c1ccc(Br)cc1 -1.2%
CC(=O)NC1=NN(C(C)=O)C(C)(c2ccc(C)cc2)S1 (stereo not drawn) 0.26%
C=C(C)C1CC=C(C)/C(=N\NC(=O)CNc2ccccc2OC)C1 (stereo not drawn) 0.13%
CN(C)S(=O)(=O)N1CCN(c2ccc([N+](=O)[O-])cc2)CC1 0.53%
COc1ccc2[nH]c(=O)c(CNc3ccc(C)c(C)c3)cc2c1 0.88%
Cc1cnc(NC(=O)CSc2nnc(C)s2)s1 1.08%
O=C1COc2ccc(C(=O)COC(=O)c3cccnc3Cl)cc2N1 0.94%
O=[N+]([O-])c1ccc2c(c1)C(N1CCOCC1)/C(=C/C1(O)CCCCC1)O2 (stereo not drawn) -1.29%
COCCNC(=S)N1CCC(NC(=O)C23CC4CC(CC(C4)C2)C3)CC1 -0.41%
COc1ccc(-n2c(C)nn(CC3CC3)c2=O)cc1 0.52%
O=C(O)/C=C\C(=O)Nc1ccc(OCc2ccccc2)cc1 1.09%
Cc1ccc(C(C)(C)C)c(OCCCCN2CCCC2)c1 -1.02%
CCOC(=O)c1ccc(COC(=O)CCc2nc(-c3ccccc3)c(-c3ccccc3)o2)cc1 -0.32%
